The source of these data is PubChem BioAssay.

Structures are written as SMILES. Unmarked numbers belong to inactive results. Cut-off read from the data, not from the text of the source: active = inhibition above about 30%; inactive = the rest.

This assay in a line: growth suppression of yeast trafficking mutant, preliminary HTS, modulators of trafficking downstream of Golgi apparatus project, 1536-format plate, OD 615 nm (AID 637). As to conditions: yeast transport mutant growth, absorbance 615 nm, 18 h; active compounds read high.
As to `Cc1ccc(C)c(S(=O)(=O)C(C#N)c2nc3ccccc3nc2N2CC(C)OC(C)C2)c1` (centres undefined), the inhibition – broadly, the drop in the measured response relative to a control, in per cent – was 16.7%.

On to `COC(=O)c1ccccc1S(=O)(=O)N(Cc1cc2cc3c(cc2[nH]c1=O)OCO3)C1CCCCC1`, for which the inhibition is -2%.

With `CC(C)C(=O)Nc1ccc(C(=O)NCc2cccnc2)cc1`, the inhibition was -7.14%.

With `C=C(c1ccc(O)cc1)c1ccc(O)cc1`, the inhibition is -2.54%.

Take `Cc1ccc2c(c1)c1c(n2CC(O)Cn2c(C)nc3ccccc32)/C(=N\O)CCC1` (centres undefined): the inhibition is 15.4%.

With `C=CCn1c(COc2ccc(Cl)cc2)nnc1SCC(=O)N1CC(=O)Nc2ccccc21`, the inhibition was -3.02%.

Regarding `CCC(Sc1nc2n[nH]c(C)c2c(=N)n1-c1cc(Cl)ccc1C)C(=O)N1CCOCC1` (centres undefined), the inhibition is -10%.

As to `CCOC(=O)c1ccc(N2C(=O)CC(Sc3nnc(C)s3)C2=O)cc1` (centres undefined), the inhibition is -6.67%.

`N#CC1=C(N)n2c(s/c(=C\c3ccco3)c2=O)=C(C#N)C1c1ccco1` (centres undefined): the inhibition is -4.36%.

Take `COc1ccc(N2CCN(Cc3cc(=O)oc4cc(C)c(Cl)c(C)c34)CC2)cc1`: the inhibition was 1.9%.

Take `Cc1ccc(S(=O)(=O)N2CCOCC2)cc1C(=O)Nc1ccc(-c2cn3ccsc3n2)cc1`: the inhibition was -2.86%.

On to `CCCCCCc1ccc(-c2ncc(N)cn2)cc1`, for which the inhibition is 0.32%.

With `COc1cc(-c2noc(-c3ccccc3C(=O)NCc3ccco3)n2)cc(OC)c1OC`, the inhibition was 1.11%.

`Cc1ccc2nc(NC(=O)C3CCN(S(=O)(=O)c4cccc5nsnc45)CC3)sc2c1`: the inhibition is 10.3%.

Consider `CCOC(=O)c1sc(Nc2nc3c(OC)cccc3s2)nc1C`, for which the inhibition is -4.76%.

As for `CC(=O)c1ccccc1Oc1nc(CN2CCOCC2)nc2scc(-c3cccs3)c12`, the inhibition was 2.46%.

With `CCn1c2ccccc2c2cc(NC(=O)Cc3ccc(S(=O)(=O)N4CCOCC4)s3)ccc21`, the inhibition is -2.73%.

As to `Cc1[nH]nc(N=CC2=C(O)CC(C)(C)CC2=O)c1-c1ccc(Cl)cc1`, the inhibition is 6.83%.

Take `N#CC(C(=O)C1CCCCC1)c1nc2ccccc2[nH]1` (centres undefined): the inhibition was 20.6%.

On to `O=C(CSc1nnc2scc(-c3ccccc3)n12)Nc1nsc(-c2ccccc2)n1`, for which the inhibition is 0.48%.

`CC(C)(C)n1nnnc1C(c1ccccc1)N1CCc2ccccc2C1` (centres undefined): the inhibition was -2.7%.

`CCc1cc2c(=O)c(-c3nc4ccccc4[nH]3)coc2cc1OC(=O)N1CCOCC1`: the inhibition is -5.08%.

For `O=C(Nc1sc2c(c1C(=O)NCc1ccco1)CCCC2)c1ccc2c(c1)OCO2`, the inhibition was -6.35%.

Turning to `Cc1cccc(N2CCN(C(=O)c3ccc(NS(=O)(=O)c4c(C)noc4C)cc3)CC2)c1C`, the inhibition was 2%.
